In PubChem BioAssay (NCI):
The panel holds about 83,000 compounds, 20% with a hit somewhere; the sample as a whole holds those more often.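 The test compound was applied at a single concentration to cells in 96-well plates for 48 hours, and percent growth was recorded.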 The source made the active and inactive calls. The calls were made as follows: active = growth percent below 10; inactive = the rest.

Assays:
Experiment in all cases: NCI-60 one-dose screen, 48 h (100 = growth as untreated, 0 = no growth, -100 = all killed)
NCI-H23 lung = conditions: 10 µM unless noted
NCI-H460 lung = conditions: 10 µM unless noted
786-0 renal = conditions: 10 µM unless noted
DU-145 prostate = conditions: 10 µM unless noted
MDA-MB-231 breast = conditions: 10 µM unless noted
SF-268 CNS = conditions: 10 µM unless noted
SF-539 CNS = conditions: 10 µM unless noted
UACC-257 melanoma = conditions: 10 µM unless noted
HCT-15 colon = conditions: 10 µM
PC-3 prostate = conditions: 10 µM unless noted
SK-MEL-5 melanoma = conditions: 10 µM unless noted
LOX IMVI melanoma = conditions: 10 µM unless noted
SK-MEL-28 melanoma = conditions: 10 µM unless noted
SN12C renal = conditions: 10 µM unless noted
NCI/ADR-RES ovarian = conditions: 10 µM unless noted
SW-620 colon = conditions: 10 µM unless noted
MCF7 breast = conditions: 10 µM unless noted
HCT-116 colon = conditions: 10 µM unless noted
HCC-2998 colon = conditions: 10 µM unless noted
KM12 colon = conditions: 10 µM unless noted

Measured: growth

CC(=O)O[C@H]1C[C@H](O[C@H]2[C@@H](O)C[C@H](O[C@H]3[C@@H](O)C[C@H](O[C@H]4CC[C@@]5(C)C(CCC6C5C[C@@H](O)[C@]5(C)[C@@H](C7=CC(=O)OC7)CC[C@]65O)C4)O[C@@H]3C)O[C@@H]2C)O[C@H](C)[C@H]1O[C@@H]1O[C@H](CO)[C@@H](O)[C@H](O)[C@H]1O (some centres undefined)
active: NCI-H23 lung -64.1% | NCI-H460 lung -88.3% | 786-0 renal -91.2% | DU-145 prostate -100% | MDA-MB-231 breast -46.2% | SF-268 CNS -100% | SF-539 CNS -88% | UACC-257 melanoma -100% | HCT-15 colon -79.1% | PC-3 prostate -6.71% | SK-MEL-5 melanoma -100% | LOX IMVI melanoma -97.4% | SK-MEL-28 melanoma -70.5% | SN12C renal -38.9% | NCI/ADR-RES ovarian -69.5% | SW-620 colon -90.5% | MCF7 breast -53% | HCT-116 colon -90.5% | HCC-2998 colon -95% | KM12 colon -100%

CCCC(C)(C)c1ccc2c(c1)OC(C)(C)[C@@H]1CC=C(C)C[C@@H]21
inactive: NCI-H23 lung 96.1% | NCI-H460 lung 106% | 786-0 renal 98.8% | DU-145 prostate 108% | MDA-MB-231 breast 108% | SF-268 CNS 93% | SF-539 CNS 104% | UACC-257 melanoma 93.1% | HCT-15 colon 107% | PC-3 prostate 84.3% | SK-MEL-5 melanoma 102% | LOX IMVI melanoma 96.3% | SK-MEL-28 melanoma 112% | SN12C renal 105% | NCI/ADR-RES ovarian 98.9% | SW-620 colon 97.3% | MCF7 breast 93.9% | HCT-116 colon 87.6% | HCC-2998 colon 109% | KM12 colon 103%

CC(=O)Nc1ccc(Cc2ccc(NC(C)=O)cc2)cc1
inactive: NCI-H460 lung 104% | 786-0 renal 101% | DU-145 prostate 130% | MDA-MB-231 breast 105% | SF-268 CNS 117% | SF-539 CNS 104% | UACC-257 melanoma 99.1% | HCT-15 colon 107% | PC-3 prostate 71.4% | SK-MEL-5 melanoma 104% | LOX IMVI melanoma 99.8% | SK-MEL-28 melanoma 109% | SN12C renal 101% | NCI/ADR-RES ovarian 95.9% | SW-620 colon 117% | MCF7 breast 99.8% | HCT-116 colon 94.9% | HCC-2998 colon 116% | KM12 colon 139%

COc1cc(NCCCCCN=C(N)N)c2ncccc2c1
inactive: NCI-H460 lung 65.9% | 786-0 renal 86.3% | DU-145 prostate 103% | MDA-MB-231 breast 50.8% | SF-539 CNS 23.8% | UACC-257 melanoma 79.7% | HCT-15 colon 99.2% | PC-3 prostate 23.4% | LOX IMVI melanoma 66.4% | SK-MEL-28 melanoma 89.7% | NCI/ADR-RES ovarian 104% | SW-620 colon 58.9% | HCC-2998 colon 55.9% | KM12 colon 32.6%
active: NCI-H23 lung 4.89% | SF-268 CNS 3.28% | SN12C renal 7.58% | MCF7 breast -51.1% | HCT-116 colon 6.08%

O=C(N/N=C/c1ccc([N+](=O)[O-])o1)c1cc([N+](=O)[O-])cc([N+](=O)[O-])c1O
inactive: NCI-H23 lung 94.1% | NCI-H460 lung 105% | 786-0 renal 106% | DU-145 prostate 111% | MDA-MB-231 breast 93.5% | SF-268 CNS 101% | SF-539 CNS 112% | UACC-257 melanoma 99.2% | HCT-15 colon 93.3% | PC-3 prostate 85.9% | SK-MEL-5 melanoma 95% | LOX IMVI melanoma 84.5% | SK-MEL-28 melanoma 113% | SN12C renal 96.1% | NCI/ADR-RES ovarian 89.1% | SW-620 colon 102% | MCF7 breast 84.6% | HCT-116 colon 92.6% | HCC-2998 colon 102% | KM12 colon 99.7%

NC(=O)C(Cl)Cl
inactive: NCI-H23 lung 108% | NCI-H460 lung 100% | 786-0 renal 107% | DU-145 prostate 108% | MDA-MB-231 breast 111% | SF-268 CNS 102% | SF-539 CNS 107% | UACC-257 melanoma 94.8% | HCT-15 colon 97.6% | PC-3 prostate 97.5% | SK-MEL-28 melanoma 112% | SN12C renal 104% | NCI/ADR-RES ovarian 114% | SW-620 colon 113% | MCF7 breast 92.8% | HCT-116 colon 107% | HCC-2998 colon 120% | KM12 colon 110%

CCC(C)(C)O
inactive: NCI-H23 lung 111% | NCI-H460 lung 104% | 786-0 renal 114% | DU-145 prostate 115% | MDA-MB-231 breast 97.4% | SF-268 CNS 99.1% | SF-539 CNS 108% | UACC-257 melanoma 119% | HCT-15 colon 99.9% | PC-3 prostate 100% | SK-MEL-5 melanoma 101% | LOX IMVI melanoma 108% | SK-MEL-28 melanoma 108% | SN12C renal 98.8% | NCI/ADR-RES ovarian 110% | SW-620 colon 99.9% | MCF7 breast 97.6% | HCT-116 colon 111% | HCC-2998 colon 112% | KM12 colon 105%

COC[CH2][Hg][C]#[C][Hg][CH2]COC
inactive: NCI-H23 lung 71% | NCI-H460 lung 94.4% | 786-0 renal 41.7% | DU-145 prostate 87.6% | SF-268 CNS 93.7% | SF-539 CNS 90.7% | UACC-257 melanoma 105% | HCT-15 colon 97.1% | PC-3 prostate 94.7% | LOX IMVI melanoma 17.5% | SK-MEL-28 melanoma 90.1% | SN12C renal 96% | NCI/ADR-RES ovarian 102% | SW-620 colon 108% | MCF7 breast 55.3% | HCT-116 colon 99.2% | HCC-2998 colon 103% | KM12 colon 85.5%
